A collection of fitness landscapes (doi:10.1016/j.celrep.2020.107928)
Whole data set: some 81,000 sequences, median “one-hybrid fitness for binding parS DNA” near -0.17, cut for the highest 2% near 0.51. This excerpt belongs to a sample that is enriched for the highest values.

B1: Caulobacter ParB omega fusion; a variant is named by its letters at X, in order, B8GW30 (parent)
chain: MESVVVGEPGMSEGRRGLGRGLSALLGEVDAAPAQAPGEQLGGSREAPIEILQRNPDQPRRTFREEDLEDLSNSIREKGVLQPILVRPSPDTAGEYQIVAGERAWRAAQRAGLKTVPIMVRELDDLAVLEIGIIENVQRADLNVLEEALSYKVLMEKFERTQENIAQTIGKSXSHVANXMRLLXLPDEVQSYLVSGELTAXHARAIAAAADPVALAKQIIEGGLSVRETEALARKAPNLSAGKSKGGRPPRVKDTDTQALESDLSSVLGLDVSIDHRGSTGTLTITYATLEQLDDLCNRLTRGI

Variants of: B1
Experiment: one-hybrid fitness for binding parS DNA (scaled: cognate 1, non-cognate 0); higher = stronger binding
Conditions: with parS DNA site
Outline: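 The reporter was HIS3, with the binding site 19 bp from the promoter, in E. coli USO used for bacterial one-hybrid selection of Caulobacter ParB libraries with four specificity codons randomised. Growth was on M9 lacking histidine, with 0.1 mM IPTG and 5 mM 3-AT, for 48 hours at 37°C. Illumina sequencing covered plasmids before and after selection; three replicate libraries were pooled and variants with under 10 reads dropped. A fitness score is the log change in variant-to-wild-type read ratio, rescaled to the cognate and non-cognate references.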

Variant	one-hybrid fitness for binding parS DNA
LHAG	≤ 0.2
QGGK	≤ 0.2
TMSY	≤ 0.2
QLMM	≤ 0.2
SQKG	≤ 0.2
RSVH	≤ 0.2
REVC	≤ 0.2
RCVC	0.965
RPVC	≤ 0.2
RSVD	≤ 0.2
RSVC	0.775
AWDA	≤ 0.2
HGSI	≤ 0.2
DKKR	≤ 0.2
SPNA	≤ 0.2
LWAR	≤ 0.2
VAPG	≤ 0.2
RNFG	0.662
RNAR	≤ 0.2
RNAG	0.853
RNFY	≤ 0.2
RNFR	≤ 0.2
RNAY	0.359
NIRE	≤ 0.2
HAKP	≤ 0.2
CTSH	≤ 0.2

Variant	one-hybrid fitness for binding parS DNA
HSAT	≤ 0.2
REAF	≤ 0.2
LGNC	≤ 0.2
RMVL	≤ 0.2
RMKG	0.929
RMVG	0.971
RMKP	≤ 0.2
RMVK	≤ 0.2
RMKR	≤ 0.2
FQCR	≤ 0.2
TNCV	≤ 0.2
IAED	≤ 0.2
TLGD	≤ 0.2
IMTY	≤ 0.2
HASR	≤ 0.2
WPLT	≤ 0.2
RVGW	0.209
RLCR	≤ 0.2
RLCC	0.995
RLLK	≤ 0.2
RLSC	0.98
RLHC	0.973
RLHN	0.442
RLLY	0.505
RLSH	0.266
RLHD	≤ 0.2

Variant	one-hybrid fitness for binding parS DNA
RLSP	≤ 0.2
RLLC	1
RLCY	0.485
QRLD	≤ 0.2
GQHW	≤ 0.2
KKGT	≤ 0.2
PNTI	≤ 0.2
NASI	≤ 0.2
HCLN	≤ 0.2
TCIV	≤ 0.2
HMWR	≤ 0.2
YTVS	≤ 0.2
RLRN	0.432
RLRC	0.846
RLYR	0.23
RLRQ	≤ 0.2
RLYC	1.01
RLYK	≤ 0.2
WPPM	≤ 0.2
YLAL	≤ 0.2
RVHD	≤ 0.2
RVRQ	≤ 0.2
RVSF	0.224
RVRK	≤ 0.2
RVHP	≤ 0.2
RVYT	0.93

Variant	one-hybrid fitness for binding parS DNA
RVYK	≤ 0.2
RVHT	0.927
RVST	0.92
RVRT	0.825
RVSK	≤ 0.2
RVYF	0.25
GPPY	≤ 0.2
YVGI	≤ 0.2
QTHG	≤ 0.2
FAKY	≤ 0.2
LKTR	≤ 0.2
PGLR	≤ 0.2
RVLQ	≤ 0.2
RVQN	0.417
RVLT	0.92
RVDD	≤ 0.2
RVWF	0.25
RVWT	0.886
RVDH	≤ 0.2
RVDT	0.741
RVQP	≤ 0.2
RVWR	≤ 0.2
RVLM	0.309
RVQT	0.913
